High-throughput results: PubChem BioAssay, National Center for Advancing Translational Sciences (NCATS)
GBA mod – alters purified human glucocerebrosidase activity | purified enzyme, resorufin glucoside fluorescence (screen aimed at inhibitors), 20 min | 48,000 tested, 1.1% active | Potency, µM | P04062; in the data active = potency below about 15 µM; inconclusive = mostly about 16 µM to 33 µM;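 note: the screen sought inhibitors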
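Normal human glucocerebrosidase (0.2 nM final) was assayed with resorufin β-D-glucopyranoside (30 uM final) in 50mM citric acid/KH2PO4, 10mM sodium taurocholate, 0.01% tween-20, pH 5.9. Compounds were titrated; fluorescence (Ex 548, Em 600) read after 20 min at RT.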
Luciferase inh – firefly luciferase inhibition; P08659; purified firefly luciferase, luminescence, 8 min; Potency, µM (series often up to 57.1 µM), without a hit: top-dose activity change, negative = inhibition, most hits filed as inhibitors; 72,000 tested, 2.2% active; AID 411; active = well fitted inhibition curve with a large enough effect; inconclusive = small, poorly fitted or top-dose-only effect; note: % is set by controls: 0 for no effect and ±100 for the full control effect; nearly all actives have a fitted effect of over 40% in size
Target sequence (P08659 whole entry, looked up): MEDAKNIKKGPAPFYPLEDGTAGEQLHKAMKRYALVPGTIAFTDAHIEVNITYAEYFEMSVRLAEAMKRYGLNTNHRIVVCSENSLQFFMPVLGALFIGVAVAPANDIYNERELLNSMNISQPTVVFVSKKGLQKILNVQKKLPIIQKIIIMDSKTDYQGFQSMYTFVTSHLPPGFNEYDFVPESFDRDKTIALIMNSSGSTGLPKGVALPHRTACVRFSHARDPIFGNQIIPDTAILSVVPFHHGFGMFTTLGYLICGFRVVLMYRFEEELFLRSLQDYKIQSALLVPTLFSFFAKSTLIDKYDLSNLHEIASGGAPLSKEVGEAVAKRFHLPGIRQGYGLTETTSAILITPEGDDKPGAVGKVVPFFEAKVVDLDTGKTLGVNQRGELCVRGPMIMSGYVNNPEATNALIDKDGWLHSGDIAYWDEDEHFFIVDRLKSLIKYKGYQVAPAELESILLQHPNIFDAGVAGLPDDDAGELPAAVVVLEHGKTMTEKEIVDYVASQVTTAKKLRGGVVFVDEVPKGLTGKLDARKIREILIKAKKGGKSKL
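Here, luciferase activity is measured as luminescence following an 8 min room-temperature reaction at 10 uM ATP, pH 7.2. Every library sample is titrated.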
PK Bst – modulators of Bacillus stearothermophilus pyruvate kinase; AID 361; 51,000 tested, 1.2% active; purified pyruvate kinase, luminescence ATP production; ribose 5-phosphate activator present at AC10; Potency, µM; in the data active = potency below about 11 µM; inconclusive = mostly about 12 µM to 25 µM;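 the screen sought inhibitors and activators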;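 note: scaled between full activation by ribose 5 phosphate and full inhibition by luteolin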
* marks the source's active call; other numbers are inactive results; [ ] = another dose, or the depositor's remark. Hits are enriched below; roughly 3.4% of the tested compounds scored in any of these assays. Potency is the fitted concentration of half-maximal effect.

How did Cc1cc(NC(=O)COC(=O)c2c(C)nn(Cc3ccccc3)c2Cl)no1 do in these assays?
GBA mod: >77; Luciferase inh: -4%; PK Bst: >57

How did CCCOc1ccc2[nH]cc(C3=CCNCC3)c2n1 do in these assays?
Luciferase inh: 13µM*

What do the screens show for `CCC(C)NC(=O)c1c(N)n(Cc2ccc3c(c2)OCO3)c2nc3ccccc3nc12` (stereo not given)?
GBA mod: 15*; Luciferase inh: 5%; PK Bst: >57

What do the screens show for `CCOc1ccc(Br)c(C2(O)CC(C)N(C)CC2C)c1` (stereo not given)?
GBA mod: >77; Luciferase inh: 25µM*

How did C=CCN1CCc2cccc3c2[C@@H]1Cc1ccc(O)c(O)c1-3 do in these assays?
Luciferase inh: -16%

What do the screens show for `Cc1ccc(C2(O)CC(C)N(C)CC2C)cc1` (stereo not given)?
GBA mod: >77; Luciferase inh: 5%; PK Bst: >57

Results for CC[C@H](CO)NC(=O)[C@@H]1C=C2c3cccc4c3c(cn4C)C[C@@H]2N(C)C1 ?
Luciferase inh: -2%

What do the screens show for `Nc1ccccc1C(=O)OCCOc1ccccc1`?
GBA mod: >77; Luciferase inh: 13µM*; PK Bst: inconclusive

What do the screens show for `CNc1ccc2oc(C[C@@H]3O[C@@]4(CC[C@H]3C)O[C@@H]([C@@H](C)C(=O)c3ccc[nH]3)[C@@H](C)C[C@H]4C)nc2c1C(=O)O`?
Luciferase inh: -2%

What do the screens show for `Ic1ccccc1CN[C@@H]1C2CCN(CC2)[C@H]1C(c1ccccc1)c1ccccc1`?
Luciferase inh: 1%

Results for C=C(C)[C@@H]1CN[C@H](C(=O)O)[C@H]1CC(=O)O ?
Luciferase inh: 0%

How did O=c1ccc2cc(O[C@@H]3O[C@@H](CO)[C@@H](O)[C@@H](O)[C@H]3O)c(O)cc2o1 do in these assays?
Luciferase inh: 0%[11.4 µM]

Results for O=C1C[C@H]2OCCC=C3CN4CC[C@@]56c7ccccc7N1[C@@H]5[C@H]2[C@H]3C[C@@H]46 ?
Luciferase inh: 2%[11.4 µM]

How did NNC(=O)c1ccc(O)cc1 do in these assays?
Luciferase inh: 13µM*

How did O=S(=O)(c1ccccc1)N1CN2CCN(C2)C1 do in these assays?
GBA mod: 14*; Luciferase inh: -1%; PK Bst: >57

How did CN1CCc2cc3c(cc2[C@@H]1[C@H]1OC(=O)c2c1ccc1c2OCO1)OCO3 do in these assays?
Luciferase inh: -2%[11.4 µM]

What do the screens show for `Cn1cc(CCC(=O)N2CCC3(CC2)OCCO3)c2ccccc21`?
GBA mod: >77; Luciferase inh: 0%; PK Bst: >57

Results for CN1CCN(C(=O)COc2ccc(-c3nc4ccccc4s3)cc2)CC1 ?
GBA mod: inactive; Luciferase inh: 0.79µM*; PK Bst: 1*

Results for [O-]/[N+](=C/c1cccnc1)c1ccc(Br)cc1 ?
Luciferase inh: 10µM*

What do the screens show for `C1=C(c2c[nH]c3ccccc23)CCNC1`?
GBA mod: >77; Luciferase inh: -2%

Results for CC(C)C[C@H]1C(=O)N2CCC[C@@H]2[C@]2(O)O[C@](NC(=O)[C@H]3C=C4c5cccc6[nH]cc(c56)C[C@H]4N(C)C3)(C(C)C)C(=O)N12 ?
Luciferase inh: -4%[11.4 µM]

Results for NCCc1ccc(O)cc1 ?
GBA mod: >77; Luciferase inh: 3%; PK Bst: >57

How did c1ccc(C[N+]23CN4CN(CN(C4)C2)C3)cc1 do in these assays?
Luciferase inh: 2%[11.4 µM]

Results for C=C[C@@H]1CN2CC[C@@H]1C[C@H]2[C@H](O)c1ccnc2ccccc12 ?
Luciferase inh: 2%[11.4 µM]

Results for Cc1cc(N2CCOCC2)nc2ccc(NC(=O)CCC(=O)N3CCC4(CC3)OCCO4)cc12 ?
GBA mod: 4.7*; Luciferase inh: 13µM*

How did CC(=O)Nc1ccc(OC(=O)c2ccccc2N)cc1 do in these assays?
Luciferase inh: -12%

What do the screens show for `Cc1onc(-c2ccccc2Cl)c1C(=O)OCC(=O)c1ccc2c(c1)OCCO2`?
GBA mod: >77; Luciferase inh: 16µM*

How did CC(C)NS(=O)(=O)c1ccc(OCC(=O)N2CCN(C)CC2)cc1 do in these assays?
Luciferase inh: 2%

How did NC(N)=Nc1ccc2[nH]c3c(c2c1)C[C@]1(O)[C@@H]2Cc4ccc(O)c5c4[C@]1(CCN2CC1CC1)[C@H]3O5 do in these assays?
Luciferase inh: 7%

What do the screens show for `CCC(C)NC(=O)c1c(N)n(CC2CCCO2)c2nc3ccccc3nc12` (stereo not given)?
GBA mod: inconclusive; Luciferase inh: -4%; PK Bst: >57
